These results are taken from PubChem BioAssay (NCI).

Experiment [1] in a line: NCI Yeast Anticancer Drug Screen. Data for the rad50 strain (AID 155).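 Note: 0% = growth of vehicle-only cultures of the same strain.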 Particulars: S. cerevisiae rad50 strain growth inhibition; at 50.0 µM; stronger effect = higher value. The gist of the method:
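Yeast carrying a defined DNA repair defect were exposed to test compounds, and growth was compared with vehicle-treated controls to give percent inhibition.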

Experiment [2] is described as follows: NCI Yeast Anticancer Drug Screen. Data for the mec2-1 strain (AID 157). The following applies: S. cerevisiae mec2-1 strain, at 50.0 µM, stronger effect = higher value. In outline: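 mec2-1 yeast strain, carrying an alteration in DNA damage repair or cell cycle control, was exposed to compounds; growth inhibition was measured relative to vehicle-treated controls.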
Experiment [3] is described as follows: NCI Yeast Anticancer Drug Screen. Data for the sgs1 mgt1 strain (AID 161).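 Note: 0% = growth of cultures given vehicle only.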 Particulars: S. cerevisiae sgs1 mgt1 strain, at 50.0 µM, stronger effect = higher value. In outline: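 Compounds are added to genetically altered yeast, and growth is compared with cultures given vehicle alone to give percent inhibition.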
The nature of experiment [4]: NCI Yeast Anticancer Drug Screen. Data for the cln2 rad14 strain (AID 165).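 Note: 0% = growth equal to vehicle treated cultures.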 The following applies: S. cerevisiae cln2 rad14 strain, at 50.0 µM, stronger effect = higher value. The gist of the method: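 Yeast carrying cln2 and rad14 alterations (cell cycle control and DNA damage repair) were exposed to compounds. Growth inhibition was measured against vehicle-treated controls.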

The nature of experiment [5]: NCI Yeast Anticancer Drug Screen. Data for the bub3 strain (AID 167). The following applies: S. cerevisiae bub3 mutant strain, at 50.0 µM, stronger effect = higher value. In outline:
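Compounds were applied to a genetically altered yeast strain carrying a cell-cycle control defect. Growth inhibition was scored against vehicle-treated controls.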

Experiment [6] can be described thus: NCI Yeast Anticancer Drug Screen. Data for the mlh1 rad18 strain (AID 175). Particulars: S. cerevisiae mlh1 rad18 strain growth inhibition; at 50.0 µM; stronger effect = higher value. The gist of the method: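 Growth inhibition of the yeast strain was measured after compound exposure and expressed relative to vehicle-treated controls. The strain carries defined defects in DNA damage repair.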

“And” between values parts separate entries of the source, which are not always exact repeats. Equal entries are not always repeated. Compounds without any hit were thinned out: in the full panel of roughly 79,000, 15% have a hit. Where a structure was tested more than once in an assay, its records may differ in their call. The source made the active and inactive calls. Cut-off read from the data, not from the text of the source: active = growth inhibition above about 70%; inactive = the rest.

Regarding `CC1CNC2C(=O)NC(=O)NC2N1` (centres undefined), the growth inhibition was 3.15% (inactive) in experiment [1]; 1.95% (inactive) in experiment [2]; -10.2% (inactive) in experiment [3]; -5.25% (inactive) in experiment [4]; 5.2% (inactive) in experiment [5]; -4.7% (inactive) in experiment [6].

For the compound `Cn1c(=O)n(C2(C)C[Se]C2)c2ccccc21`, the growth inhibition was -11.5% (inactive) in experiment [1]; -15.7% (inactive) in experiment [2]; -16.8% (inactive) in experiment [3]; -15.4% (inactive) in experiment [4]; -13.7% (inactive) in experiment [5]; -22.5% (inactive) in experiment [6].

Consider `Nc1ccc(C(=O)O)c(C(=O)O)c1`, for which the growth inhibition is -10.5% (inactive) in experiment [1]; -6.8% (inactive) in experiment [2]; 1.35% (inactive) in experiment [3]; -32% (inactive) in experiment [4]; -13.9% (inactive) in experiment [5]; -7.05% (inactive) in experiment [6].

`Cc1cc(N(CCCl)CCCl)ccc1CN1CCCN(Cc2ccc(N(CCCl)CCCl)cc2C)C1c1cc(O)cc(Br)c1`: the growth inhibition is 43% (inactive) in experiment [1]; 24.5% (inactive) in experiment [2]; 35.4% (inactive) in experiment [3]; -2.55% (inactive) in experiment [4]; 9.3% (inactive) in experiment [5]; 37.9% (inactive) in experiment [6].

For `CC(=O)OCCCn1nc(COC(N)=O)c2c1CC(C)CC2=O` (centres undefined), the growth inhibition in experiment [1] is 1% (inactive); in experiment [2], -11.3% (inactive); in experiment [3], -8.25% (inactive); in experiment [4], -4.35% (inactive); in experiment [5], -14.8% (inactive); in experiment [6], 3.65% (inactive).

With `O=C1C(=O)c2ccccc2-c2ccccc21`, the growth inhibition in experiment [1] was 36.6% (inactive) and 34.6% (inactive); in experiment [2] it was 31.1% (inactive) and 18.2% (inactive); in experiment [3], 32.8% (inactive) and 25.5% (inactive); in experiment [4], -6.65% (inactive) and -35.9% (inactive); in experiment [5], 25.9% (inactive) and 30.6% (inactive); in experiment [6], 5.35% (inactive) and 9.6% (inactive).

Turning to `CC(Cc1ccccc1)NC(=O)/C=C/C(=O)O` (centres undefined), the growth inhibition in experiment [1] is 5.9% (inactive); in experiment [2], 4.25% (inactive); in experiment [3], 9.6% (inactive); in experiment [4], -6.95% (inactive); in experiment [5], 36.8% (inactive); in experiment [6], 11.9% (inactive).

For `CC1(C)OC2(C)CCC1C(O)C2N1CCCCC1` (centres undefined), the growth inhibition in experiment [1] was -29.6% (inactive); in experiment [2], -4.15% (inactive); in experiment [3], -13.4% (inactive); in experiment [4], 0.75% (inactive); in experiment [5], -1% (inactive); in experiment [6], -8.6% (inactive).

Consider `O=C(OCCOCCOC(=O)C(Cl)(Cl)Cl)C(Cl)(Cl)Cl`, for which the growth inhibition in experiment [1] was -47% (inactive); in experiment [2], -33.1% (inactive); in experiment [3], -29.4% (inactive); in experiment [4], 39.2% (inactive); in experiment [5], -46.6% (inactive); in experiment [6], 7.95% (inactive).

As for `O=[N+]([O-])c1cc(C2CCCCC2)c(O)c([N+](=O)[O-])c1`, the growth inhibition in experiment [1] was 47.3% (inactive) and 47.2% (inactive); in experiment [2] it was 26% (inactive) and 79.5% (active); in experiment [3], 18% (inactive) and 80.8% (active); in experiment [4], -8.75% (inactive) and 59.2% (inactive); in experiment [5], 21.2% (inactive) and 81.8% (active); in experiment [6], 26.4% (inactive) and 86.3% (active).

On to `CCOC(=O)C(C(=O)OCC)c1ccccc1`, for which the growth inhibition in experiment [1] is 7.05% (inactive) and 25.4% (inactive); in experiment [2] it was -11% (inactive) and 12.9% (inactive); in experiment [3], 11.7% (inactive) and 11.1% (inactive); in experiment [4] it was 2.4% (inactive) and 3.75% (inactive); in experiment [5], 40.4% (inactive) and 23.1% (inactive); in experiment [6], -0.15% (inactive) and 9.55% (inactive).

Take `O=C(NCCNC(=O)Nc1ccccc1S(=O)(=O)F)Nc1ccccc1S(=O)(=O)F`: the growth inhibition in experiment [1] was -17% (inactive); in experiment [2] it was -35.2% (inactive); in experiment [3], -16.1% (inactive); in experiment [4] it was 6.55% (inactive); in experiment [5], -32.1% (inactive); in experiment [6], -13% (inactive).

`CN1CC=C(OP(=O)(NCc2ccccc2)N(CCCl)CCCl)CC1` (centres undefined): the growth inhibition in experiment [1] was -6.25% (inactive); in experiment [2], -12.8% (inactive); in experiment [3], 0.9% (inactive); in experiment [4] it was -3.1% (inactive); in experiment [5], -17.4% (inactive); in experiment [6], -34% (inactive).

Take `Cc1cccc(C)c1OCC1=NCCN1`: the growth inhibition was 4.75% (inactive) in experiment [1]; 14.3% (inactive) in experiment [2]; 0.1% (inactive) in experiment [3]; -55.6% (inactive) in experiment [4]; 5.5% (inactive) in experiment [5]; -13.1% (inactive) in experiment [6].

On to `CCN(CCCl)c1cccc(NC(=O)c2ccc(C(=O)Nc3cccc(CN(C)C)c3)cc2)c1`, for which the growth inhibition in experiment [1] was 5.55% (inactive); in experiment [2], -6.3% (inactive); in experiment [3], 20.5% (inactive); in experiment [4] it was -1.95% (inactive); in experiment [5], -14.4% (inactive); in experiment [6], 26.3% (inactive).

Turning to `CC(=O)CC(C)=O.[In]`, the growth inhibition in experiment [1] is 23.8% (inactive); in experiment [2] it was 42.6% (inactive); in experiment [3], 34.5% (inactive); in experiment [4] it was 29.4% (inactive); in experiment [5], 27.6% (inactive); in experiment [6], 2.65% (inactive).

As to `C=CCC1(CC=C)C(=O)N(C)C(=O)N(C)C1=O`, the growth inhibition was 7.25% (inactive) in experiment [1]; 13.7% (inactive) in experiment [2]; -6.75% (inactive) in experiment [3]; 8.45% (inactive) in experiment [4]; 5.2% (inactive) in experiment [5]; -6.95% (inactive) in experiment [6].

For the compound `COc1nc2ccccc2nc1N1CC1`, the growth inhibition in experiment [1] is -3.25% (inactive); in experiment [2], -31% (inactive); in experiment [3], -15% (inactive); in experiment [4] it was 6.9% (inactive); in experiment [5] it was -24.6% (inactive); in experiment [6] it was -1.65% (inactive).

Take `NNC(=O)c1cc([N+](=O)[O-])c(O)c([N+](=O)[O-])c1`: the growth inhibition in experiment [1] was -9.85% (inactive); in experiment [2], -14.8% (inactive); in experiment [3] it was 8.35% (inactive); in experiment [4] it was 7.4% (inactive); in experiment [5] it was 11.8% (inactive); in experiment [6], -5.55% (inactive).
